Only some compounds are listed: those with a hit (about 3.1% of all), similar ones and a draw of the others.
EWS-Fli inh – inhibitors of EWS/Fli oncoprotein transcriptional activity. A673 NR0B1-luciferase reporter, viability-normalised. inhibition, % at 12.6 µM. 350,000 tested, 0.67% active. AID 651661;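 active = mean inhibition of at least 50% after viability correction, with every replicate also passing that limit; inconclusive = mean reaches 50% but only one of two replicates passes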;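 also: firefly luciferase signal divided by Alamar Blue viability fluorescence both relative to DMSO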
miR-122 sensor – blocks miR-122 activity in Huh7 sensor cells; Huh7 miR-122 Renilla luciferase sensor, 48 h; neutral wells = 0, positive control = 100; AID 602342; 340,000 tested, 0.3% active; activation (reporter increase), % at 12.5 µM;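 active = mean replicate activation score at least 90 and every replicate individually at or above 90; inconclusive = only one of the two criteria met; inactive = neither criterion met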;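 also: higher luciferase means less miR-122 activity so hits act as miR-122 inhibitors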
GSIS activator – primary screen for activators of insulin secretion dependent on glucose, INS-1E cells, GLuc reporter luminescence; INS-1E GLuc reporter insulin secretion, 2-3 h; activation, % at 16.6 µM; 370,000 tested, 0.61% active;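 active = lowest replicate activation of at least 40%, so every replicate reaches that level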;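 also: 0% = median of neutral control wells and 100% = median of IBMX positive control wells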
PAX8 inh HTS – lowers PAX8-driven luciferase in RMG-I cells; RMG-I TPO-luciferase reporter, SteadyGlo, 24 h; inhibition, % at 12.6 µM; 360,000 tested, 1.2% active; AID 652154;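 active = mean replicate inhibition at least 60% with every replicate also reaching 60%; inconclusive = only one of the two criteria is met; inactive = mean below 60% and not all replicates reaching 60%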;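 also: luciferase light reporting Pax8 driven TPO promoter activity; plate controls were median of neutral control wells for no effect and mitoxantrone controls for full effect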
HIV Env fusion – HIV envelope-mediated fusion inhibition. HeLa-JRFL Env/CEM21 cell fusion, luciferase. inhibition, % at 12.3 µM. 360,000 tested, 1.1% active;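 active = mean replicate inhibition score of at least 50 and every replicate individually at or above 50; inconclusive = only one of the two criteria met; inactive = mean below 50 and not all replicates reaching 50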;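 also: 0% = plate neutral controls and 100% = maraviroc near 300 nM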
C2C12 statin – suppression of simvastatin myotoxicity | rescue of ATP level, % at 7.49 µM | C2C12 myotubes + simvastatin, ATP luminescence, 48 h; scaled: DMSO 0, geranylgeraniol control 100 | 330,000 tested, 0.78% active;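 active = mean ATP rescue above about 67%, or every replicate alone reaching that limit, limit read from the data, passing the limit was not always enough; inconclusive = no clear call, values can overlap the other calls; inactive = mean under the limit and some replicate under it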;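 also: myotubes were challenged with 10 µM simvastatin during compound exposure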
An asterisk follows results filed as active; u = inconclusive; x = not tested or not shown; [ ] = another dose, or the depositor's remark.

SMILES | EWS-Fli inh | miR-122 sensor | GSIS activator | PAX8 inh HTS | HIV Env fusion | C2C12 statin
C[C@H]1CCCCO[C@@H](CN(C)Cc2ccc3c(c2)OCO3)[C@@H](C)CN([C@@H](C)CO)C(=O)c2cc(NC(=O)Nc3ccccc3)ccc2O1 | 2 | -3[16.7 µM] | -29 | -2 | 60*[16.7 µM] | x
O=C(NCC1CC1)[C@H]1[C@H](CO)[C@H]2Cn3c(cccc3=O)[C@H]2N1CCC(F)(F)F | -4 | 8[16.7 µM] | 2 | -3 | x | -9
COC(=O)c1c(NC(=O)CN2CCC3(O)CCCCC3C2c2ccccc2OC)sc(C)c1C (configuration not stated) | 3 | -7 | x | 3 | 27 | x
CCOC(=O)N1CCC(NC(=O)C2CCN(c3nc(-c4ccc(OC)cc4)no3)CC2)CC1 | x | -6 | x | -15 | 34* | 4
O=C(Nc1ccc(OCC(F)(F)C(F)F)c(C(F)(F)F)c1)c1ccccc1O | x | -7 | x | 100* | 78* | x
Cc1ccc2[nH]c3nc(N/N=C/c4cccc(O)c4)nnc3c2c1 | -17 | 9 | 19 | 2 | 10 | 6
Cc1ccc(C2(C)CC(C)(C)N(C(=O)CSc3nnc(C)s3)c3ccccc32)cc1 (configuration not stated) | x | -1 | -35 | 15 | 26 | -40
CC(C)C#Cc1ccc2c(c1)O[C@H](CN(C)C)[C@@H](C)CN([C@@H](C)CO)S2(=O)=O | 5 | x | 2 | -10 | -13[16.7 µM] | 5
CCCn1c(=S)[nH]c2cc(C(=O)N3CCN(C(=O)OCC)CC3)ccc2c1=O | x | 0 | -12 | 12 | -3 | 9
CCC(=O)N1CC[C@@H]2[C@@H](CO)Nc3ccc(C#Cc4cccc(OC)c4)cc3[C@@H]21 | x | x | 19 | x | x | x
O=C(Nc1ccc2c(c1)CCC2)C1CCN(c2c3c(nc4ncnn24)CCC3)CC1 | x | -5 | -32 | x | 96* | -16
O=C(Nc1cccc(OC(F)(F)F)c1)C1Cc2c(-c3ccccc3Oc3ccccc3)ccnc2O1 (configuration not stated) | 20 | -14 | x | 20 | 59* | -10
CCC1CCCCN1S(=O)(=O)c1ccc(NC(=O)c2ccncc2)cc1 (configuration not stated) | x | -3 | -44 | 12 | 63* | -17
CCCCCCN1C[C@H](O)[C@@H](n2cc(-c3ccc(F)cc3)nn2)C[C@@H]1c1ccc(Cl)cc1 | 9 | 4 | 5 | -32 | 3 | 10
CC(=O)N(C1=C(Cl)C(=O)c2ccccc2C1=O)C1CCCCC1 | 55* | 6 | 68 | 99* | 22 | x
CCC(=O)Nc1ccc2c(c1)C(=O)N(C)C[C@@H](OC)[C@H](C)CN(C(=O)CN1CCOCC1)[C@H](C)CO2 | 12 | -5[16.7 µM] | 9 | x | x | -13
O=C(CCCn1c(=S)[nH]c2cc3c(cc2c1=O)OCO3)N1CCN(c2ccccc2)CC1 | x | x | x | x | -4 | x
O=C(NC1CCC1)[C@@H]1[C@@H](CO)[C@@H]2Cn3c(ccc(/C=C/c4ccccc4)c3=O)[C@@H]2N1Cc1cncnc1 | 8 | x | -2 | x | 15[16.7 µM] | 34
CC(/C=N/n1c(-c2ccccn2)n[nH]c1=S)=C\c1ccccc1 | -9 | -3 | x | -13 | -8 | x
C[C@@H]1CN([C@@H](C)CO)C(=O)c2cc(C3=CCCC3)cnc2O[C@@H]1CN(C)C(=O)c1ccc2c(c1)OCO2 | -2 | 13[16.7 µM] | -2 | -3 | 12[16.7 µM] | -7
CCCCCCc1nc2ccccc2c(=O)n1NC(=O)c1c(O)c2c(n(CC(C)C)c1=O)CCCC2 | x | 0 | x | x | 73* | -10
CC(/C=N/NC(=O)c1cccc([N+](=O)[O-])c1)=C\c1ccccc1 | x | -3 | 49* | x | -17 | x
NC(=S)NCc1cccnc1 | 2 | 35 | 5 | -7 | 0 | -1
COc1cc(CO)cc(Br)c1OCC(=O)Nc1cccc2ccccc12 | 12 | -1 | 48* | 2 | 13 | 3
C[C@@H]1CCCCO[C@@H](CN(C)S(C)(=O)=O)[C@H](C)CN([C@H](C)CO)C(=O)c2cc(NC(=O)CCC(F)(F)F)ccc2O1 | -5 | 16[16.7 µM] | 1 | -12 | -4[16.7 µM] | 58
CC1(C)CC(=O)C2=C(C1)OC(c1ccc(O)cc1)C(C#N)=C2N (configuration not stated) | 10 | 0 | -17 | 81* | x | -13
Cc1cc(C(=O)CCl)c(C)n1CCc1ccccc1 | 75* | x | 49 | 32 | -15 | x

From PubChem
